For 17 molecules, Kd results are on record in paper PMC5540273 (PLoS ONE, 2017).

Experiment [1] relates to RPS6KA5(Kin.Dom.1-N-terminal).
The test system of experiment [2] is RPS6KA4(Kin.Dom.1-N-terminal).

Structures are written as SMILES. Some results are limits rather than exact numbers.
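Also: kd values determined as follow-up on hits from a single-replicate KINOMEscan panel screen.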

`Cl.O=S(=O)(c1cccc(F)c1)c1ccc(Nc2ncnc3cc(Br)sc23)cc1Cl` [GSK306886]: the Kd (commonly the constant that tells how readily two partners part at equilibrium) with RET is over 10000 nM.
Regarding `Fc1cccc(COc2ccc(Nc3ncnc4sc(-c5ccc[nH]5)cc34)cc2Cl)c1` [GW707818], the Kd (with PRKCH; in experiment [1]) was over 10000 nM throughout.
Consider `NC(=O)c1sc(-n2cnc3ccccc32)cc1OCc1ccccc1F` [GSK1024306], for which the Kd amounted to 9.6 nM in the experiment on PLK1; 25 nM in the experiment on PLK2; 52 nM in the experiment with PLK3; 460 nM with ROCK1; 470 nM in the experiment with ROCK2.
Regarding `O=C(c1ccc(-c2cc(-c3c[nH]nc3-c3ccccn3)ccn2)cc1)N1CCCC1` [GW792479], in the experiment on PRKCI, the Kd was over 10000 nM.
In the experiment on RIPK2, `O=C(Nc1ccccc1)Nc1ccc(Oc2ccc3nccn3n2)cc1` yielded a Kd of over 10000 nM.
Turning to `O=c1cc(N2CCOCC2)nc2n(Cc3cccc(Cl)c3)ccn12` [GSK2296823], in the experiment on RET, the Kd is over 10000 nM.
In the experiment with RIOK3, `Nc1nc(-c2ccc3c(N)n[nH]c3c2)cc(N2CCC[C@@H](C(=O)Nc3ccccc3)C2)n1.O=C(O)C(F)(F)F.O=C(O)C(F)(F)F` [GSK2288359] yielded a Kd of 570 nM.
As for `C[C@@H]1CCN(C(=O)CO)C[C@@H]1N(C)c1ncnc2[nH]ccc12`, the Kd (with PRKG1; in experiment [2]) was over 10000 nM in each case.
In turn, `COc1cc2c(Nc3cccc(NC(=O)c4ccccc4)c3)ncnc2cc1OCCCN1CCOCC1` [GSK223810] displayed a Kd in the experiment on RET of 110 nM.
Still for that read-out and setting: under `Nc1n[nH]c2nnc(-c3ccccc3)cc12` [SB-517389] stands over 10000 nM.
In the case of `Oc1ccc2ncnc(Nc3ccc(OCc4ccccc4)cc3)c2c1` [GI262866], binding in the experiment with RIPK2 was characterised by a dissociation constant (Kd) of 8.1 nM.
As to `O=C(Nc1ccccc1F)NC1CCN(c2ccnc(Nc3ccc(F)cc3)n2)C1` (centres unmarked) [GSK1379722], in the experiment with RIPK4, the dissociation constant Kd was over 10000 nM.
With `Nc1nccc2scc(-c3ccc4c(c3)CCN4C(=O)Cc3cc(F)ccc3F)c12` [GSK2587663], the Kd in the experiment with RIPK1 came out at 570 nM.
`Cl.Cl.c1ccc(-c2cc3ccncc3cc2OC2CCNCC2)cc1` [GSK1122999]: the Kd with PRKCE is 640 nM; with PRKCH it was 390 nM; in the experiment on ROCK1 it was 130 nM; with ROCK2, 180 nM.
With `Cc1cccc(-c2nc(Nc3ccc4[nH]nnc4c3)c3ccccc3n2)n1` [GW867587], the Kd with PRKD1 turned out to be 61 nM; in the experiment with PRKD2, 83 nM.
In turn, `CCc1nc(-c2cccc(N(C)S(=O)(=O)c3ccccc3)c2)c(-c2ccnc(Nc3ccc(N4CCN(C(C)=O)CC4)nc3)n2)s1` [GSK1645895] gave a Kd with RIPK2 of 130 nM.
As to `COc1cc2ncnc(Nc3ccc(OCc4ccccc4Br)c(Cl)c3)c2cc1OC.Cl` [GI261590], the values for the Kd in the experiment with PKN1, in the experiment with PRKCQ and in the experiment on RIPK2 were over 10000 nM, over 10000 nM and 410 nM, respectively.
